Screens deposited in PubChem by National Center for Advancing Translational Sciences (NCATS).
Only some compounds are listed: those with a hit (about 2.9% of all), similar ones and a draw of the others.
EPAC1 ag val – validation of human EPAC1 agonists | EPAC1 Rap1b BODIPY-GDP exchange, fluorescence | AID 1645883 | hit rate 1% among 16,000 | Potency, µM, usual class: activators | O95398; further: nearly all actives have a fitted effect of over 70% in size
EPAC2 ant val – validation of human EPAC2 antagonists; Q8WZA2; EPAC2 Rap1B BODIPY-GDP exchange, fluorescence; Potency, µM (top dose mostly 112 µM), hits mostly inhibitors; hit rate 1.7% among 16,000; AID 1645886; further: nearly all actives have a fitted effect of over 40% in size
Target sequence (Q8WZA2 whole entry, looked up): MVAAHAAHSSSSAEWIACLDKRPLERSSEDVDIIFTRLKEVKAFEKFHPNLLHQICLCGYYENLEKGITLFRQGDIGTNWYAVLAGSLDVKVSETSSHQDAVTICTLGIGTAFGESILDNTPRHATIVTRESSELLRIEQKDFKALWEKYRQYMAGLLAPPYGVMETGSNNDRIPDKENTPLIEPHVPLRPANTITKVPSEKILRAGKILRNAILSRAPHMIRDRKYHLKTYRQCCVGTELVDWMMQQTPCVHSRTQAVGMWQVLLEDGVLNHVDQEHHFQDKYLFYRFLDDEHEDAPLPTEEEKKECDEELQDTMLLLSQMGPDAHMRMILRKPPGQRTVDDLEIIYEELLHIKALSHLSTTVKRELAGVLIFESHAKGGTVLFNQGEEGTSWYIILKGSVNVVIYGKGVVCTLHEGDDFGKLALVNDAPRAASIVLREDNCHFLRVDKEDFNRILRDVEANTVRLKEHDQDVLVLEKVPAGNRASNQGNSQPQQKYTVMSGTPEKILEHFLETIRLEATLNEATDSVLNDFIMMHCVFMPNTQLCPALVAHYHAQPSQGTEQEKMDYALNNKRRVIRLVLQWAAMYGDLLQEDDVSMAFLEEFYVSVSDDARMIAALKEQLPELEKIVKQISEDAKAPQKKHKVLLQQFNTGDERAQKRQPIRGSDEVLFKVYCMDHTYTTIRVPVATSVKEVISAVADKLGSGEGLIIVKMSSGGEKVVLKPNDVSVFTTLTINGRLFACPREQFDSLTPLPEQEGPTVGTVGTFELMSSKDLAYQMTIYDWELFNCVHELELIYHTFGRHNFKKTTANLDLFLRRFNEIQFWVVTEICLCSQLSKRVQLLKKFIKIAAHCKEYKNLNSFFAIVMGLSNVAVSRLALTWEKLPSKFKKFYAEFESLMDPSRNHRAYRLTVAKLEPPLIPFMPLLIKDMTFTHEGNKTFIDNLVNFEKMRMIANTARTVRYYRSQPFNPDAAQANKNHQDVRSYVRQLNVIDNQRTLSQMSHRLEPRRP
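Fluorescent exchange read-out: 100 nM EPAC2 with 250 nM RAP1B–BODIPY-GDP and 50 uM GDP; BODIPY-GDP release lowers fluorescence. Read at 480/540 nm every 5 min for 30 min at room temperature; normalized to 6.5 mM cAMP.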
Of the large screens only hits and unclear results are named; the others gave an inactive call; ! = repeats disagree. The call rests on the fitted dose curve; in most records, active means well fitted curve in the direction sought with a large enough effect; inconclusive means small, poorly fitted or top-dose-only effect, or another doubt; inactive means no such curve, though single readings can be large; an effect the other way counts as inactive or inconclusive.

CC(=O)N(Cc1ccc2c(c1)OCO2)Cc1cc2ccc(C)cc2nc1-c1cccc(C)c1	EPAC2 ant val inconclusive
COc1cccc(Nc2ncc3nc(-c4ccc(F)cc4)c(=O)n(CCC#N)c3n2)c1	EPAC1 ag val 112µM
CN(Cc1ccco1)c1nc(-c2ccoc2)nc2ccccc12	EPAC1 ag val inconclusive, EPAC2 ant val 25.1µM
C[C@@H]1NC(=O)[C@@H](N)CNC(=O)[C@H](C2CCNC(N)=N2)NC(=O)/C(=C/NC(N)=O)NC(=O)[C@H](CNC(=O)C[C@@H](N)CCCN)NC1=O (some centres undefined)	none
CCCSS/C(CCO)=C(\C)N(C=O)Cc1cnc(C)nc1N	none
CCC(=O)O[C@H]1CC[C@H]2[C@@H]3CCc4cc(O)ccc4[C@H]3CC[C@]12C	EPAC2 ant val 50.1µM
O=C1O[C@@H]2[C@@H](O)[C@H](O)O[C@@H]2[C@H]1O	none
COC(=O)C1=C(C)NC(C)=C(C(=O)OCCCN2CCC(c3ccccc3)(c3ccccc3)CC2)C1c1cccc([N+](=O)[O-])c1 (centres undefined)	EPAC1 ag val 112µM!
COC(=O)C1=C(C)NC(C)=C(C(=O)OC)C1c1ccccc1[N+](=O)[O-]	EPAC2 ant val inconclusive
COc1ncc2nc(CCc3ccccc3)c(=O)n(-c3ccccc3)c2n1	EPAC1 ag val inconclusive
Nc1cccc2c(N)cccc12	EPAC2 ant val inconclusive
O=C(O)c1ccccc1Nc1ccccc1	none
CC(=O)Oc1ccc2c(c1)CCC1C2CC[C@]2(C)C(OC(C)=O)CCC12 (some centres undefined)	EPAC1 ag val inconclusive
COc1ccc(-c2nc3cnc(Nc4ccccc4)nc3n(CCC#N)c2=O)cc1	EPAC1 ag val 112µM
COc1ccccc1-c1ccnc(-n2ncc(C(=O)NC(c3cccnc3)C(F)(F)F)c2C)n1 (centres undefined)	none
O=c1c(-c2cccs2)nc2cnc(Oc3ccccc3)nc2n1C1CC1	none
O=c1c(-c2ccccc2)nc2cnc(N3CCNCC3)nc2n1Cc1ccc(F)cc1	none
S=C(S)OC1CC2CC1C1CCCC21 (centres undefined)	none
CN(Cc1ccco1)c1ncnc2ccc(-c3ccccc3Cl)cc12	EPAC1 ag val inconclusive, EPAC2 ant val 40µM
CC(C)(Sc1ccc(CCN(CCCCC2CCCCC2)C(=O)NC2CCCCC2)cc1)C(=O)O	EPAC2 ant val 45µM!
CC(=O)N1CCC2(CCCN(C(c3ccccc3)c3ccccc3)C2)CC1	EPAC2 ant val 32µM
COC(=O)c1c(C)[nH]c(C)c1C(=O)c1ccccc1Cc1ccccc1	EPAC2 ant val 79.4µM!
O=C(O)c1ccccc1Nc1cccc(C(F)(F)F)c1	EPAC2 ant val 35µM!
CC(C)(C)NC(=O)[C@H]1CC[C@H]2[C@@H]3CC=C4C=C(C(=O)O)CC[C@]4(C)[C@H]3CC[C@]12C	none
CC1(C)C2CC[C@]3(C)[C@H](C(=O)C=C4[C@@H]5C[C@@](C)(C(=O)O)CC[C@]5(C)CC[C@]43C)[C@@]2(C)CC[C@@H]1O[C@H]1O[C@H](C(=O)O)[C@@H](O)[C@H](O)[C@H]1O[C@@H]1O[C@H](C(=O)O)[C@@H](O)[C@H](O)[C@H]1O (some centres undefined)	EPAC2 ant val inconclusive
Brc1c(Br)c(Br)c2n[nH]nc2c1Br	EPAC2 ant val 39.8µM
CNC(C)[C@@H]1CC[C@@H](N)[C@@H](O[C@H]2[C@H](O)[C@@H](O[C@H]3OC[C@](C)(O)[C@H](NC)[C@H]3O)[C@H](N)C[C@@H]2N)O1 (some centres undefined)	none
O=S1(=O)CCOC[C@H](CC2CCCCC2)N1Cc1cccc(C(F)(F)F)c1	EPAC2 ant val 17.8µM
COc1ccc2ccccc2c1CN1CCC2(CCC(CNC(=O)c3ccccc3)O2)CC1 (centres undefined)	none
CCCN(CCC)c1ccc(/C=C/c2ccnc3ccccc23)cc1	EPAC1 ag val 100µM
C=C[C@]1(C)C[C@@H](OC(=O)CSCCN(CC)CC)[C@]2(C)[C@H](C)CC[C@]3(CCC(=O)[C@H]32)[C@@H](C)[C@@H]1O	none
CC[n+]1c(/C=C/C=C2/N(C)c3ccccc3C2(C)C)sc2ccccc21	EPAC1 ag val inconclusive
COCCn1c(=O)c(-c2cccs2)nc2cnc(N(C)C)nc21	EPAC1 ag val 112µM
O=c1c(O)cc(C2Oc3cc(O)cc(O)c3CC2O)cc2c(C3Oc4cc(O)cc(O)c4CC3O)cc(O)c(O)c12 (centres undefined)	EPAC2 ant val 20µM
COc1cccc(Nc2ncc3nc(C)c(=O)n(C[C@H]4CCCO4)c3n2)c1	none
COc1cccc(C(=O)NCc2nc(-c3cccc(NC(=O)c4ccoc4C)c3)oc2C)c1OC	none
CC[C@@H](C(=O)O)[C@@H]1O[C@@H]([C@@H](C)[C@H](O)[C@H](C)C(=O)[C@H](CC)[C@H]2O[C@]3(C=C[C@@H](O)[C@]4(CC[C@@](C)([C@H]5CC[C@](O)(CC)[C@H](C)O5)O4)O3)[C@H](C)C[C@@H]2C)[C@@H](C)C[C@@H]1C	none
CCN(CC)CCCC(C)Nc1cc(/C=C/c2ccccc2Cl)nc2cc(Cl)ccc12 (centres undefined)	none
COc1cccc(C(=O)N(Cc2cc3ccc(C)cc3nc2N(C)C)C2CC2)c1OC	EPAC2 ant val 14µM
CC[C@@H](C)[C@H](N)C(=O)O	none
O=C1OC2(c3ccc(O)cc3Oc3cc(O)ccc32)c2ccccc21	EPAC1 ag val inconclusive
C[C@@]12CCC3c4ccc(O)cc4CCC3C1CCC2O (some centres undefined)	none
CC(=O)c1ccc(-c2ccc3c4c(ccc3c2)OC(CNC(=O)C(C)N2CCOCC2)C4)s1 (centres undefined)	none
O=c1c(-c2cc(F)cc(F)c2)nc2cncnc2n1Cc1ccccc1Cl	EPAC1 ag val inconclusive
C#C[C@@]1(O)CCC2C3CCC4=CC(=O)CCC4C3CC[C@@]21CC (some centres undefined)	none
COC(=O)c1ccccc1NS(C)(=O)=O	EPAC2 ant val inconclusive
Oc1cc(O)c2c(c1)O[C@H](c1ccc(O)c(O)c1)[C@@H](O)C2	none
COC(=O)C1=C(C)NC(C)=C(C(=O)OC(C)C)C1c1cccc2nonc12 (centres undefined)	EPAC2 ant val 50.1µM!
COc1ccc2[nH]cc(CCNc3nc(-c4cccc(C#N)c4)nc4ccccc34)c2c1	EPAC1 ag val 112µM
Cc1ccc(O)c(N=Nc2ccccc2)n1	EPAC2 ant val 56µM!
COC(=O)c1cccc(C(=O)NCc2nc(-c3cccc(NC(=O)c4ccoc4C)c3)oc2C)c1	none
